From PMC4336329 (PLoS ONE, 2015)
About 14,000 (4.5%) of roughly 310,000 compounds showed an effect of 50% or more. The effect is printed as a negative number. For the sample, strong results were picked, then their nearest neighbours and some compounds at random.

The compounds below were run against human ether-à-go-go-related gene (hERG) potassium channel (human, UniProt Q12809) (assay: primary screen, population patch clamp on CHO cells stably expressing hERG; higher = less effect of the substance).
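Also: peak tail current of the secondary pulse compared with the same well before compound.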

Sequence of human ether-à-go-go-related gene (hERG) potassium channel (Q12809 whole entry, looked up): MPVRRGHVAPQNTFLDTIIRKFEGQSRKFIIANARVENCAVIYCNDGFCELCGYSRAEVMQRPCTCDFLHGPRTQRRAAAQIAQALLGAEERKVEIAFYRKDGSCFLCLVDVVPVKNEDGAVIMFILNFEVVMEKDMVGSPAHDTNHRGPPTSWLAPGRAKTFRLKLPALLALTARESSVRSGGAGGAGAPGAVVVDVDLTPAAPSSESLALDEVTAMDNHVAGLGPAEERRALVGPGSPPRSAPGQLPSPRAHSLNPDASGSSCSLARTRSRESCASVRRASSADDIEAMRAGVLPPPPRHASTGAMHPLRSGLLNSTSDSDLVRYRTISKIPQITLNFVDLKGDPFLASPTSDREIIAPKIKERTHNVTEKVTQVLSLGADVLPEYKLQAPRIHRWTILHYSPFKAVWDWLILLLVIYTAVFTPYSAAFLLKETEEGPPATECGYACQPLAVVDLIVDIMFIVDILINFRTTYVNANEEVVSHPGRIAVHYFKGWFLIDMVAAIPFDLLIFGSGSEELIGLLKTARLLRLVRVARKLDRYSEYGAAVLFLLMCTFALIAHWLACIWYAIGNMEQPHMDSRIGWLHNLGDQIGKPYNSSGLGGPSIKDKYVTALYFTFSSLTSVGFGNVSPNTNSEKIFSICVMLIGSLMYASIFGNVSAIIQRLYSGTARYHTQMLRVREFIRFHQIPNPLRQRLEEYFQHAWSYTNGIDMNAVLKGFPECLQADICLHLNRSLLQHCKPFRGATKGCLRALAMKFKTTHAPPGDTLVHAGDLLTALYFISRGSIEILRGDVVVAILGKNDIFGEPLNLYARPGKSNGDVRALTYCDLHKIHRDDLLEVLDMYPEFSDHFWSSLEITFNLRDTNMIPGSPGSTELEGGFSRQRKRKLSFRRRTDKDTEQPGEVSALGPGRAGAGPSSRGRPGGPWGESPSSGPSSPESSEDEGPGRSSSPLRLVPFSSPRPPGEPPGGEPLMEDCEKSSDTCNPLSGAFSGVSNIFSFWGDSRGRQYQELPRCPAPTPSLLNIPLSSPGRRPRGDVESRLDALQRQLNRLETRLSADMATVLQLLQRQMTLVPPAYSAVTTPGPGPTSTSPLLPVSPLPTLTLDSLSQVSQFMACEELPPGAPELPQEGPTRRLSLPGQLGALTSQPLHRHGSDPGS

Compound	hERG current change (%, negative = inhibition) at 10uM
COc1cccc(-n2c(COc3ccccc3C)nnc2SCC(=O)O)c1	1.56%
O=C(/C=C/c1ccccc1)N/C(=C\c1ccco1)C(=O)O	19.6%
Cc1ccc2c(C)nc(N/C(N)=N/S(=O)(=O)c3ccc([N+](=O)[O-])cc3)nc2c1	-13.1%
CSc1cc(C)[nH]c(=O)n1	7.05%
CCOC(=O)c1ccc(NC(=O)Cn2cc3c(n2)CCC(C)C3)cc1 (stereo not drawn)	-4.16%
COc1ccc(S(=O)(=O)NCc2ccncc2)cc1NC(=O)c1ccccc1C	-36.6%
COc1ccc(C(=O)C2CCCN(C3Cc4ccccc4C3)C2)cc1OC (stereo not drawn)	-76.6%
Clc1cccc(Cl)c1CSc1nnc(CN2CCOCC2)n1-c1ccccc1	-28.9%
CCOC(=O)N1CCC(N2Cc3cccc(C(=O)NC(C)c4ccc5c(c4)OCCO5)c3C2=O)CC1 (stereo not drawn)	-67.5%
COC(=O)c1ccc(C)c(NC(=O)CCc2ccc(OC)cc2)c1	-3.01%
COC(=O)CNC(=O)c1ccccc1C	11.2%
CCCn1c(NC(=O)c2ccco2)nc2ccccc21	9.09%
OCCC1CN(Cc2nc3ccccc3s2)CCN1C1CCCCC1 (stereo not drawn)	-60%
CC(=O)NC(NC(C)=O)c1cccc(OCc2ccccc2)c1	9.33%
CCS(=O)(=O)N1CCCC(C(=O)NCCN2CCC(Cc3ccccc3)CC2)C1 (stereo not drawn)	-59.1%
CCN(CCCNC(=O)COc1cc(=O)n(C)c2ccccc12)c1ccccc1	-41.3%
CCOC(=O)C1=C(CSc2n[nH]c(N)n2)NC(=O)NC1C (stereo not drawn)	3.79%
COCCn1c(-c2ccc(C#N)cc2)nc2c1c(=O)[nH]c(=O)n2Cc1ccccc1	-33.9%
COc1cccc(NS(=O)(=O)c2cc3c(cc2C)NC(=O)CO3)c1	-38.7%
COc1ccc(CCNS(=O)(=O)c2ccc(-n3cnnn3)cc2)cc1OC	-26%
CC1(C)Cc2c(cnn2-c2cccc(F)c2)C(NC(=O)c2cc[n+]([O-])cc2)C1 (stereo not drawn)	-37.3%
COC1(OC)N=C(N)C2(C#N)C(c3ccc(C)cc3)C12C#N (stereo not drawn)	10.1%

Compound	hERG current change (%, negative = inhibition) at 10uM
CCN(C(=O)COC(=O)c1ccco1)c1c(N)n(Cc2ccccc2)c(=O)[nH]c1=O	-0.805%
Brc1ccc2nc(-c3cccs3)c(NCC3CCCO3)n2c1 (stereo not drawn)	-52.6%
O=[N+]([O-])c1ncn(C23CC4CC(CC(C4)C2)C3)n1	-8.76%
CN(c1ccccc1)c1ncccn1	18%
CCn1c(NC(=O)C2CCCCC2)nc2ccccc21	8.36%
O=C(COc1cc(F)ccc1[N+](=O)[O-])Nc1ccc(N2CCOCC2)cc1	7.65%
O=C(Oc1ccc2c3c(c(=O)oc2c1)CCC3)c1ccco1	-1.09%
O=C(NC1CC2CCCC(C1)N2Cc1ccccc1)c1cccc(Cl)c1 (stereo not drawn)	-57.9%
O=C(O)c1ccc(N2C(=O)c3cccnc3C2=O)cc1	16.9%
O=C(c1cc(-c2ccc(Cl)cc2)n[nH]1)N1CCN(C(=O)c2ccco2)CC1	-68.9%
COc1cc2c(cc1OC)C(c1cc3cc4c(cc3[nH]c1=O)OCO4)N(C(=O)C(C)C)CC2 (stereo not drawn)	-4.79%
O=C(N/N=C/c1ccc(Cl)cc1)c1nc2ccc([N+](=O)[O-])cc2c(=O)[nH]1	-27.3%
CCOC(=O)c1sc(NC(=O)c2ccc(S(=O)(=O)N3CCCCC3)cc2)nc1-c1ccccc1	18.1%
Cc1cccc(OCC(=O)N2CCN(C(=O)CCC3CCCC3)CC2)c1	-37.3%
COc1ccc(NC(=O)C2Cc3cccc(OC)c3O/C2=N\O)cc1 (stereo not drawn)	6.66%
O=C(NC1CCN(Cc2ccccc2)CC1)C(NS(=O)(=O)c1cccc2nsnc12)c1ccccc1 (stereo not drawn)	-44.6%
O=C(c1ccc(F)cc1)N1CCCC(c2nc(-c3cccs3)no2)C1 (stereo not drawn)	-18.5%
COc1ccc(C(=O)C2CCCN(C3CSCCSC3)C2)cc1OC (stereo not drawn)	-21.8%
CCN(Cc1ccccc1)S(=O)(=O)c1ccc(C(=O)N(CCCN(C)C)c2nc3cc4c(cc3s2)OCCO4)cc1.Cl	-27.5%
CCOC(=O)N1CCC(NC(=O)C2CCCN(Cc3nc(-c4cccc(Cl)c4)oc3C)C2)CC1 (stereo not drawn)	-72.2%
CCOc1ccccc1NC(=O)CSc1nnc2ccc(-c3ccccn3)nn12	2.41%
Cc1cccn2c(=O)c3cc(S(=O)(=O)c4ccc(Br)cc4)c(=N)n(C4CCCC4)c3nc12	9.92%

Compound	hERG current change (%, negative = inhibition) at 10uM
CC(C)CN(C(=O)c1ccc(N2CCCC2=O)cc1)c1c(N)n(Cc2ccccc2)c(=O)[nH]c1=O	19.6%
Cc1oc2c(c(=O)c1C)C(=O)CC(c1ccccc1)C2 (stereo not drawn)	-23.7%
O=C(NCC1CCCO1)C1CCCN(Cc2cnn(-c3ccccc3)c2-n2cccc2)C1 (stereo not drawn)	-11.2%
Cl.Cn1c2c(c3ccccc31)CCN1CCC[C@]21c1ccccc1	-60.7%
Cc1ccc2c(CN3CCN(CCO)CC3)cc(=O)oc2c1C	-15.5%
CN1CCN(c2ccc(S(=O)(=O)N3CCCCC3)cc2NC(=O)c2ccc(F)cc2F)CC1	-68.4%
CCOC(=O)C1CCCN(C/C=C/c2ccccc2)C1 (stereo not drawn)	-24.5%
CCC(C)(C)n1nnnc1C(c1cccnc1)N1CCCc2ccccc21 (stereo not drawn)	-19.6%
O=C(c1cc([N+](=O)[O-])ccc1Cl)N1CCN(c2ccccc2)CC1	-6.43%
COc1ccc(C2CC(c3cccs3)=NN2c2ccc(F)cc2)cc1OC (stereo not drawn)	26.6%
Cc1ccc(S(=O)(=O)N2CCN(C(=O)COC(=O)CCOc3ccccc3)CC2)c(C)c1	1.16%
Cc1cc(C)c2nc(C(F)(F)F)nc(N3CCN(C(=O)c4ccco4)CC3)c2c1	6.1%
COc1cc2c(cc1O)CC1c3c(cc(O)c(OC)c3-2)CCN1C (stereo not drawn)	-59.2%
O=C1COc2ccc(NC(=O)N3CCN(c4ccc(F)cc4)CC3)cc2N1	-79.8%
O=C(NCc1ccccc1)c1ccco1	2.34%
COc1ccc(CCNC2CC(=O)N(CCc3ccccc3)C2=O)cc1OC (stereo not drawn)	0.286%
COc1ccc(/C=N/NC(=O)c2cccnc2)cc1CN1CCc2ccccc2C1	-17.9%
O=C(O)c1cc2n(n1)CCN(Cc1ccccc1Cl)C2=O	8.71%
O=C(N/N=C/c1ccc(Br)s1)Nc1ccccc1	4.13%
CCCCCCCCCCOC(=O)Cn1c(COc2ccc(Cl)cc2)[n+](C)c2ccccc21.[Cl-]	-76.2%
CCN(CC)C(=O)CN(C#N)c1nc(C)cc(C)n1	19.4%
Cc1ccc(Nc2ccc(C(N)=O)cc2[N+](=O)[O-])cc1C	8.9%

Compound	hERG current change (%, negative = inhibition) at 10uM
Cc1ccc(-c2cc(C(=O)NCCCn3ccnc3)no2)cc1	-42.9%
O=C(CN1CCN(S(=O)(=O)c2ccccc2)CC1)N1CCCCC1	10.8%
CCO/C=C1/C(=O)N(CC)c2ccccc21	-8.33%
OCCC1CN(Cc2cccn2-c2nccs2)CCN1Cc1ccc(F)c(F)c1 (stereo not drawn)	-80.7%
COC(=O)c1c(NC(=S)NN2CCOCC2)sc2c1CCCC2	8.03%
Cc1ccc2oc(=O)c3cc(C(=O)NCCCN4CCN(C)CC4)sc3c2c1	-5.62%
CCc1nc(NCCO)c(C#N)c2c1CCCC2	13.4%
COc1ccc(CCC(=O)NCc2cn3ccc(C)cc3n2)cc1	-52%
Cc1ccc(S(=O)(=O)NCCC(=O)OCC(=O)N(C)c2ccccc2)cc1	4.35%
COC(=O)[C@@]1(Cc2ccc(F)cc2)[C@H]2c3cc(C(=O)N(C)C)n(Cc4ccccc4)c3C[C@H]2CN1C(=O)c1ccccc1	-13.3%
O=C(NCc1n[nH]c(=S)n1-c1cccc(C(F)(F)F)c1)c1ccc(S(=O)(=O)N2CCCCC2)cc1	16.5%
O=C(NCCN1CCOCC1)c1ccc(CSCc2cccc(Cl)c2)o1	-43.7%
O=C(Cn1cc([N+](=O)[O-])cn1)Nc1nc2ccccc2s1	-74.6%
O=[N+]([O-])c1ccc(C[n+]2cc(-c3ccccc3)n3c2CCCCC3)cc1.[Br-]	-35.3%
CCCn1c(CNC(=O)Cc2ccccc2)nc2ccccc21	-21.3%
O=C(Nc1ccc2c(c1)OCO2)c1cc(-c2ccncc2)nc2ccccc12	-3.22%
CCn1nc(C)c(CN2CCCC(CO)(Cc3cccc(Cl)c3)C2)c1C (stereo not drawn)	-40.8%
CCOC(=O)c1ncn2c1CN(C)C(=O)c1cc(F)ccc1-2	8.55%
Cc1ccc(-n2c(O)c(C=NCc3ccccn3)c3ccccc3c2=O)cc1C	-11.5%
O=C(CSc1nc(-c2ccc(F)cc2)cc(C(F)(F)F)n1)NCc1ccco1	10.2%
Oc1ccccc1Nc1ccccn1	6.88%
